# Source: PubChem
# SIRT5 inh – blocks human SIRT5 desuccinylation of peptide; Q9NXA8; Purified SirT5, succinyl-peptide AMC, trypsin-coupled fluorescence; inhibition, % at 15 µM; 1.1% of 330,000 active; AID 652115; in the data active = inhibition above about 15%
# CASP6 VEID inh – inhibitors of human caspase-6 | P55212 | 0.53% of 350,000 active | purified caspase-6, Z-VEID-R110 cleavage fluorescence | inhibition, % at 12.5 µM;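 active = mean inhibition across replicates at least about 35%, with every replicate also reaching that limit, limit read from the data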
# FGF22 binding – binders of recombinant human FGF22 by thermal shift. activity (Tm shift, normalised), % at 9.99 µM. Q9HCT0. AID 651658. 1.5% of 340,000 active. SYPRO orange fluorescence; percent of sucrose octasulfate shift, DMSO zero;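 active = mean Tm shift, scaled 0 neutral to 100 positive control, at about 1.3% or above, every replicate too, limit read from the data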
# INS-1E GSIS act – GLuc luminescence reporter in INS-1E cells, primary screen for activators of glucose-dependent secretion of insulin; AID 743287; 0.61% of 370,000 active; INS-1E GLuc reporter insulin secretion, 2-3 h; activation, % at 16.6 µM;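 active = lowest replicate activation of at least 40%, so every replicate reaches that level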
# ERAP1 inh – blocks human ERAP1 aminopeptidase activity; Q9NZ08; recombinant ERAP1, Leu-AMC fluorescence, 60 min; inhibition, % at 10.7 µM; 0.15% of 340,000 active;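 active = mean replicate inhibition of at least 30%, or all replicates individually reaching that 30% level; inactive = mean below 30% and not every replicate reaching it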
# Hits are given with their value; . = inactive; / = no result shown. A selection: hits, their analogues and other compounds. The true share with any hit is near 3.3%.
SMILES,SIRT5 inh,CASP6 VEID inh,FGF22 binding,INS-1E GSIS act,ERAP1 inh
O=C1NC(=O)N(CCC2=CCCCC2)C(=O)/C1=C/c1cccs1,.,37,.,/,.
Cc1cc(/C=C2\C(=O)NC(=O)N(c3ccc(F)cc3)C2=O)c(C)n1-c1cccc(C(=O)O)c1,.,.,.,.,.
CCOC(=O)[C@]12Cc3cc4ccccc4cc3[C@H]1N(Cc1ccccc1)C(=O)c1ccccc12,27,.,.,.,/
OC(CCNCCc1c[nH]c2ccccc12)C(F)(F)Cl (stereo unspecified),.,.,44,.,.
Cc1ccccc1-c1ccc([C@@H]2[C@@H](CO)N3CCCCN(C(=O)Cc4ccccn4)C[C@@H]23)cc1,.,.,.,.,.
O=C1c2ccccc2-c2cc3ccccc3cc21,.,.,.,.,.
O=C1NC(=O)C(CCc2ccncc2)(CCc2ccccn2)C(=O)N1c1ccc(Br)cc1 (stereo unspecified),.,.,43,.,.
O=c1[nH]cnc2nc(-c3ccc(N(CCCl)CCCl)cc3)[nH]c12,/,.,.,57.9,.
O=C(O)[C@H]1[C@H](CO)[C@H]2Cn3c(ccc(-c4ccncc4)c3=O)[C@@H]1N2C(=O)C1CC1,/,/,/,.,/
O=C(Cc1ccccc1)N1CCCCN2[C@H](CO)[C@H](c3ccc(-c4ccccc4)cc3)[C@H]2C1,/,/,/,.,/
N=C1c2ccccc2CN1c1ccc(F)c([N+](=O)[O-])c1,.,.,.,67,/
Cc1ccc(N2C(=O)NC(=O)/C(=C/c3ccoc3)C2=O)cc1,18.4,84.9,.,.,.
O=C(NCC1=C(c2ccc3ccccc3c2)C[C@@H]2CC[C@H]1N2Cc1ccco1)c1ccncc1,24.9,.,.,.,.
COc1cccc(NC(=O)CN2CC(c3ccccc3)CC2=O)c1 (stereo unspecified),.,.,.,.,.
CN(C)C(=O)[C@@H]1[C@@H](CO)[C@@H]2Cn3c(cccc3=O)[C@H]1N2CC1CC1,.,.,.,.,.
COC(=O)[C@H]1[C@H](CO)[C@H]2Cn3c(ccc(-c4cncnc4)c3=O)[C@@H]1N2S(=O)(=O)c1ccccc1C,.,.,.,.,.
C=CCN1[C@@H]2CN(CC(F)(F)F)C[C@H]1C2c1ccc(Br)cc1 (stereo partly specified),/,/,/,.,/
O=C1C=C(N2CC2)c2ccccc2C1=O,.,97,.,.,.
N=C1c2ccccc2CN1c1cccc([N+](=O)[O-])c1,.,.,.,.,.
O=C(C1CC1)N1C[C@@H]2N[C@H](C1)[C@@H]2c1ccc(-c2ccncc2)cc1,.,.,/,.,.
C[C@@H]1CN([C@@H](C)CO)C(=O)c2c(c3ccccc3n2C)-c2ccccc2CO[C@@H]1CN(C)C(=O)Oc1ccccc1,.,.,.,.,.
O=C1NC(=O)N(Cc2ccccc2)C(=O)/C1=C\c1ccco1,25.0,63.0,.,.,.
COC(=O)[C@@H]1[C@@H](CO)[C@@H]2Cn3c(cccc3=O)[C@H]1N2C(=O)C1CC1,.,.,.,.,.
CN1CCN(C(=O)CN=[N+]=[N-])CC1,.,.,.,/,.
CC(Cc1ccccc1)NC(=O)CN1CCCC1=O (stereo unspecified),.,.,.,.,.
SMILES,SIRT5 inh,CASP6 VEID inh,FGF22 binding,INS-1E GSIS act,ERAP1 inh
Cc1ccc(OP(=O)(NC(C)c2ccccc2)Oc2ccc(C)cc2)cc1 (stereo unspecified),.,.,43,.,.
Cc1cc(C(=O)CN2CCCC2)c(C)n1-c1ccc(F)cc1,/,.,.,.,.
CC[N+](C)(CC)CCCCOc1ccc2c(c1)C(=O)c1cc(OCCCC[N+](C)(CC)CC)ccc1-2,.,.,.,.,68
Cc1cccc(OP(N)(N)=O)c1C,.,.,43,.,.
C[N+]1(C)C2CCC1CC(OC(=O)C(CO)c1ccccc1)C2 (stereo unspecified),.,.,43.5,.,.
CP(=O)(O)CN1CCCCC1,.,.,43.9,.,.
CC(=O)OC1(c2ccccc2)CCN(C)C2CCCCC21 (stereo unspecified),/,/,/,.,/
O=C1NC(=S)NC(=O)C1=Cc1ccc(Br)s1,24.2,.,.,.,.
O=C(NC[C@H]1CC[C@@H]2NC[C@@H]2O1)C1CCCC1,.,.,/,/,.
COC1CCC(OC2CC(C3(C)CCC4(CC(O)C(C)C(C(C)/C=C(\C)C(=O)C(C)CC(C)C(=O)O)O4)O3)OC3(OC(C4OC(O)(CO)C(C)CC4C)CC3C)C2C)OC1C (stereo unspecified),24,.,.,/,.
COc1ccc(CN2C(=O)NC(=O)/C(=C/c3ccoc3)C2=O)cc1,20.9,67.4,.,.,.
CCCCn1c(=O)c(C=Nc2cc([N+](=O)[O-])ccc2OC)c(O)n(CCCCl)c1=O,.,.,43,.,.
CC(=O)OC1(c2ccccc2)CCN(C)CC1(C)C (stereo unspecified),15.3,.,.,.,.
c1ccc(N2[C@@H]3CC[C@H]2c2ccncc2C3)cc1,.,.,.,48.3,.
COc1cccc(N2C(=O)NC(=O)/C(=C/c3ccc4c5c(cccc35)CC4)C2=O)c1,36.9,.,.,.,.
O=C1NC(=O)N(Cc2ccco2)C(=O)/C1=C/c1cccn1CCOc1ccccc1Cl,/,58.5,.,.,.
CCCC#Cc1ccc([C@H]2[C@H]3CN(C(=O)Cc4ccccn4)CCCCN3[C@H]2CO)cc1,.,.,.,.,.
CC(C)CCCn1c(O)c(/C=C2/C=CC=N2)c(=O)[nH]c1=O,/,/,/,53,/
C[C@H](CO)N1C[C@H](C)[C@H](CN(C)C(=O)Oc2cccc3ccccc23)OCc2cn(nn2)CCCC1=O,/,/,/,.,/
O=C1CNC[C@H]2[C@@H](c3ccc(Br)cc3)[C@H](CO)N12,.,.,.,.,.
CCN(CC)C(=O)c1ccc(N(Cc2ccccc2)S(C)(=O)=O)cc1,.,.,.,.,.
CCCC1(CC(C)C)C(=O)NC(=S)NC1=O,/,.,.,.,.
O=C(O)c1ccccc1-c1ccc(C=C2C(=O)N(c3ccccc3)C(=S)N(c3ccccc3)C2=O)o1,.,37,.,.,.
O=C(Cc1ccncc1)N1CCCCN2[C@@H](CO)[C@H](c3ccc(C#Cc4ccccc4F)cc3)[C@@H]2C1,.,.,.,.,.
COC(=O)[C@@H]1[C@@H](CO)[C@@H]2Cn3c(ccc(-c4cccc(C(=O)N(C)C)c4)c3=O)[C@H]1N2CC1CC1,.,.,/,.,.
SMILES,SIRT5 inh,CASP6 VEID inh,FGF22 binding,INS-1E GSIS act,ERAP1 inh
O=C(O)c1cccc2c1NC(c1cccc([N+](=O)[O-])c1)C1CC(Sc3ccccc3[N+](=O)[O-])C(Cl)C21 (stereo unspecified),.,54.2,.,.,.
CC=Cc1ccc2n(c1=O)C[C@H]1[C@H](CO)[C@@H](C(=O)O)[C@@H]2N1S(=O)(=O)c1ccccc1C (mixture of isomers),.,.,.,.,.
C/C=C/c1ccc(C2[C@@H]3CN(Cc4nccs4)C[C@H]2N3)cc1 (stereo partly specified),.,.,/,.,.
Cn1c(NN=O)nc2ccccc21,.,36,.,.,.
CC(C)NC(=O)N1C[C@@H]2N[C@H](C1)C2c1ccc(Br)cc1 (stereo partly specified),/,/,/,.,/
COc1ccc(CN2C(=O)NC(=O)/C(=C/c3cc(OC)c(OC)c(OC)c3)C2=O)cc1,.,.,.,.,.
CCCCn1c(O)c(/C=N/NC(=O)c2ccncc2)c(=O)[nH]c1=O,.,.,.,.,.
